From PubChem BioAssay (Tox21) come the findings set out here.

Values joined by “and” are separate entries in the source; they are usually repeats but may differ in a detail not shown here. Equal values may be shown once. Inconclusive results are not listed. Active and inactive are the calls of the source. Unless noted, the call rests on the fitted dose curve; in most records, active means well fitted curve in the direction sought with a large enough effect in the repeat runs; inconclusive means weak or mixed curves; inactive means no such curve, though single readings can be large; an effect the other way counts as inactive or inconclusive.

Assay [1] is described as follows: qHTS assay to identify small molecule antagonists of the retinoid acid receptor (RAR) signaling pathway - cell viability counter screen (AID 1159551). Further: nearly all actives have a fitted effect of over 35% in size. Further: potency means the concentration at half of the fitted maximal effect. The gist of the method: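 C3RL4 cells were seeded overnight at 37 C, then treated with compounds plus 1 uM (final) retinol for 6 h at 37 C. Viability was read as ATP by CellTiter-Glo luminescence after 30 min at room temperature.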

A short description of assay [2]: qHTS assay to identify small molecule antagonists of the retinoic acid receptor (RAR) signaling pathway (AID 1159552; further: nearly all actives have a fitted effect of over 50% in size; further: potency means the concentration at half of the fitted maximal effect). The gist of the method:
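Luminescent RARE reporter read-out in C3RL4 cells: 6 hr co-treatment at 37 C of test compounds with retinol at 1 uM final. Cells plated overnight beforehand; luciferase reagent incubated 30 min at room temperature before reading.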
A general note: In qHTS, concentration-response curves come from the screen itself.

The nature of assay [3]: qHTS assay to identify small molecule antagonists of the estrogen related receptor (ERR) signaling pathway from Tox21 library - cell viability counter screen (AID 1224834). Further: nearly all actives have a fitted effect of over 30% in size. Further: potency means the concentration at half of the fitted maximal effect. The gist of the method: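 ERR reporter cells were plated 6 h before compound addition, then exposed to test compounds in DMSO for 17.5 h at 37 C. Viability was read as CellTiter-Fluor fluorescence after a 30-minute incubation at 37 C.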

In assay [4] the target is Luciferin 4-monooxygenase (Photinus pyralis) (UniProt P08659). Briefly: qHTS assay to identify small molecule inhibitors of firefly luciferase (AID 1224835). Further: nearly all actives have a fitted effect of over 25% in size. Further: potency means the concentration at half of the fitted maximal effect. Summed up:
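Quantitative HTS format; KM concentrations of both substrates. Purified P. pyralis FLuc activity quantified from luminescence images.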

The nature of assay [5]: qHTS assay to identify small molecule agonists of the constitutive androstane receptor (CAR) signaling pathway - cell viability counter screen (AID 1224836). Further: nearly all actives have a fitted effect of over 45% in size. Further: potency means the concentration at half of the fitted maximal effect. Summed up: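 Cell viability multiplexed with the CAR agonist screen: CellTiter-Fluor fluorescence after 23 hr at 37 C. HepG2-CYP2B6-hCAR cells got compounds at 15 concentrations with PK11195 at 0.75 uM final.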
Assay [6] in a line: qHTS assay to identify small molecule antagonists of the constitutive androstane receptor (CAR) signaling pathway - cell viability counter screen (AID 1224837). Further: nearly all actives have a fitted effect of over 45% in size. Further: potency means the concentration at half of the fitted maximal effect. The gist of the method:
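HepG2 cells stably expressing hCAR and a CYP2B6-2.2kb reporter were plated and pre-incubated 4 hr at 37 C/5% CO2, then given compounds at 15 concentrations plus 50 nM CITCO (final). After 23 hr, viability was read by CellTiter-Fluor fluorescence.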

The target in assay [7] is Nuclear receptor subfamily 1 group I member 3 (Homo sapiens) (UniProt Q14994). Nature of the assay: qHTS assay to identify small molecule antagonists of the constitutive androstane receptor (CAR) signaling pathway (AID 1224838). Further: nearly all actives have a fitted effect of over 40% in size. Further: potency means the concentration at half of the fitted maximal effect. Summed up: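 HepG2 cells stably co-transfected with hCAR and a CYP2B6-2.2kb luciferase reporter were seeded 4 h before compound addition at 15 concentrations. Cells were stimulated with 50 nM CITCO (final) for 24 h at 37 C; luciferase luminescence was then read.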
Sequence of Nuclear receptor subfamily 1 group I member 3 (Homo sapiens) (Q14994 whole entry, looked up): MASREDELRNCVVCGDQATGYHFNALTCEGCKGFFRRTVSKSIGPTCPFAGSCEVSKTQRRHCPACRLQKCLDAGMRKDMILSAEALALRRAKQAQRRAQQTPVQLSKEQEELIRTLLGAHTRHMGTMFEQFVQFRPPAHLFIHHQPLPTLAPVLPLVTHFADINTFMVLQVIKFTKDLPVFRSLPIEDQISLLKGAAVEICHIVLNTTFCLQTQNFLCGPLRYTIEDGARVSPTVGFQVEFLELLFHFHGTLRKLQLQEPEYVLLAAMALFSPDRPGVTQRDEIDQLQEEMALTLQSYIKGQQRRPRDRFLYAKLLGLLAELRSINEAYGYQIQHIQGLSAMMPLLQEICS

A short description of assay [8]: qHTS assay to identify small molecule antagonists of the estrogen related receptor signaling pathway with the pleiotropic PPARgamma coactivator (PGC) from Tox21 10K library - cell viability counter screen (AID 1224840; active means well fitted cell-killing curve with a large enough effect in the repeat runs, not every such curve was filed as active; further: nearly all actives have a fitted effect of over 40% in size; further: potency means the concentration at half of the fitted maximal effect). Summed up:
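PGC/ERR cells were seeded at 2,000 cells/well and left 6 hours at 37 C/5% CO2 before pin-tool addition of compounds in DMSO. After 17.5 hours at 37 C, CellTiter-Fluor was added and fluorescence read 30 minutes later.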

For assay [9], the target named is Thyrotropin receptor (Homo sapiens) (UniProt P16473). Nature of the assay: qHTS assay to identify small molecule agonists of the thyroid stimulating hormone receptor (TSHR) signaling pathway (AID 1224843; calls by dose curve; further: nearly all actives have a fitted effect of over 45% in size). The gist of the method: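 Cell line HEK293 with TSHR; density 800/well. Exposure 30 min RT. Readout HTRF cAMP (cAMP-d2/anti-cAMP-cryptate), 1 h RT before reading.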
Sequence of Thyrotropin receptor (Homo sapiens) (P16473 whole entry, looked up): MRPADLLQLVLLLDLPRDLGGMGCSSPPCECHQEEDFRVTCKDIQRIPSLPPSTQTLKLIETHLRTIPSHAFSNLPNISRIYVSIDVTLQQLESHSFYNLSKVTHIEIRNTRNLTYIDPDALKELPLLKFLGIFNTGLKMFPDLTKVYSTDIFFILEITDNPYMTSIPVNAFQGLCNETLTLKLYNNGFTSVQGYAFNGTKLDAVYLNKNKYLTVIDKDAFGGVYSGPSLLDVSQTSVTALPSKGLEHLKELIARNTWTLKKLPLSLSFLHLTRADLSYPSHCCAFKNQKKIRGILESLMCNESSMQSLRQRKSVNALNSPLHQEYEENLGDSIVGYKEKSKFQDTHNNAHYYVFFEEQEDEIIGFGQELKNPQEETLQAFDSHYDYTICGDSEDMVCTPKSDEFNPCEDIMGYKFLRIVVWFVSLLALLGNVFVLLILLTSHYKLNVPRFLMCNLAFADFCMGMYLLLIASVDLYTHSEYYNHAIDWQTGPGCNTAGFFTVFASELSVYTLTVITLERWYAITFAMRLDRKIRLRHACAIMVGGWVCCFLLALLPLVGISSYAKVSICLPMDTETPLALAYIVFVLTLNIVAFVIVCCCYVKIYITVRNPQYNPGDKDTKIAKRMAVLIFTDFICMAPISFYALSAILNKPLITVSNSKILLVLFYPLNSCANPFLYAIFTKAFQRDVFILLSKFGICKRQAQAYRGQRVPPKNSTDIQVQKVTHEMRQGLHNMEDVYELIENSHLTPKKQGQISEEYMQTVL

Assay [10] is described as follows: qHTS assay to identify small molecule agonists of the hypoxia (HIF-1) signaling pathway - cell viability counter screen (AID 1224844; calls by dose curve; further: nearly all actives have a fitted effect of over 50% in size; further: potency means the concentration at half of the fitted maximal effect). Summed up: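 HRE-bla ME-180 cells in medium with 0.5% dialyzed FBS were preincubated 5 hrs at 37C, exposed to compounds for 17 hrs, then viability was read as CellTiter-Glo luminescence after 30 min at room temperature, in the reporter wells.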

The target of assay [11] is Nuclear receptor subfamily 1 group I member 3 (Homo sapiens) (UniProt Q14994). Nature of the assay: qHTS assay to identify small molecule agonists of the constitutive androstane receptor (CAR) signaling pathway (AID 1224839). Further: nearly all actives have a fitted effect of over 15% in size. Further: potency means the concentration at half of the fitted maximal effect. On activation: series mostly up to about 92 µM. The gist of the method: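 Luminescent ONE-Glo read-out after 24 hr, 37 C exposure of double-stable HepG2-CYP2B6-hCAR reporter cells to a 15-point compound series, in the presence of 0.75 uM PK11195 (final).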

The nature of assay [12]: qHTS assay to identify small molecule agonists of H2AX (AID 1224845; active means well fitted activation curve with a large enough effect in the signal ratio in the repeat runs, not every such curve was filed as active; the % refers to the signal ratio; further: potency means the concentration at half of the fitted maximal effect). The gist of the method:
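Wild-type CHO-K1 cells plated overnight, then exposed 3 hr at 37C to compounds at 15 concentrations (0.76% DMSO). Lysed, then HTRF anti-pH2AX(S139)-cryptate/anti-H2AX-d2 detection after 24 hr at room temperature; emissions 665 and 620 nm.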

The nature of assay [13]: qHTS assay to identify small molecule agonists of the estrogen related receptor signaling pathway with the pleiotropic PPARgamma coactivator (PGC) from Tox21 10K library (AID 1224842). Further: nearly all actives have a fitted effect of over 15% in size. Summed up: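 PGC/ERR reporter cells (NTP line) were seeded 2,000 per well, rested 6 h at 37 C/5% CO2, then pin-dosed with compounds in DMSO for 18 h at 37 C; luciferase read by One-Glo luminescence after 30 min at room temperature.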

Sequence of Luciferin 4-monooxygenase (Photinus pyralis) (P08659 whole entry, looked up): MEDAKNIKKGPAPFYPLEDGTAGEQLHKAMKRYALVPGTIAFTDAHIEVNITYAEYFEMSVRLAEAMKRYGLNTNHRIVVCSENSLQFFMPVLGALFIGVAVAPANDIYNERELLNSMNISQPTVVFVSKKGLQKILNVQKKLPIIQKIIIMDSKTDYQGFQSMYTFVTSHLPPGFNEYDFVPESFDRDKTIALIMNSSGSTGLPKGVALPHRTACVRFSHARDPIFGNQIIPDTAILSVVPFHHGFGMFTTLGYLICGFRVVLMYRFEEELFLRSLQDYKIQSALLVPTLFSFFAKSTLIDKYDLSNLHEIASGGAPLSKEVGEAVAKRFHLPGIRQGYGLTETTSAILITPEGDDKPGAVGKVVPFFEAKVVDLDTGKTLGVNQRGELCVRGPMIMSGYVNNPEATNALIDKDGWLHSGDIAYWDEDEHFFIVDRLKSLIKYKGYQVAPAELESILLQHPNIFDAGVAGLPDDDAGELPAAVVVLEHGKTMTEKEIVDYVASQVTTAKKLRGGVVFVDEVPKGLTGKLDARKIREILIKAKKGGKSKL

On to `CCOP(=S)(OCC)SCS(=O)(=O)C(C)(C)C`, for which the Potency result in [1], in [2], in assay [3], in [4], in [5] and in [6] was “inactive” each time. Also, the Potency result in [7], in assay [8], in assay [9] and in [10] was “inactive” each time.
As for `CC(=O)c1ccc(-c2ccccc2)cc1`, the Potency entry in assay [1], in assay [2], in assay [3], in assay [5], in [7] and in assay [8] was “inactive” each time. In addition, the Potency result in assay [9], in assay [10] and in assay [12] was “inactive” each time. Besides, the Potency was 31.7 µM (active) in assay [4] and 48.6 µM (active) in assay [11].
Consider `CCCCCCCCCCBr`, for which the Potency entry in assay [1], in assay [2], in assay [3], in assay [4], in [5] and in [6] was “inactive” in each case. The Potency result in [8], in assay [13], in [10] and in assay [12] was “inactive” throughout.
In the case of `O=[N+]([O-])c1cc(Cl)ccc1Cl`, the Potency entry in assay [1], in [2], in assay [3], in [4], in [5] and in assay [6] was “inactive” throughout. Besides, the Potency entry in assay [7], in [11], in [8], in assay [9], in assay [10] and in assay [12] was “inactive” throughout.
On to `CCOC(=O)c1ccccc1S(=O)(=O)NC(=O)Nc1nc(Cl)cc(OC)n1`, for which the Potency result in assay [1], in assay [2], in [3], in [4], in assay [5] and in assay [6] was “inactive” in each case. Also, the Potency entry in [7], in [11], in assay [8], in assay [9], in assay [10] and in [12] was “inactive” in each case.
Regarding `CN(C)CCc1c[nH]c2ccc(O)cc12`, the Potency entry in assay [1], in assay [2], in assay [3], in assay [4], in assay [5] and in [7] was “inactive” in each case. The Potency entry in assay [11], in assay [8], in assay [9] and in assay [10] was “inactive” in each case.
On to `ClC1=C(Cl)C2(Cl)C3C(Cl)C(Cl)CC3C1(Cl)C2(Cl)Cl` (centres undefined), for which the Potency result in assay [1], in assay [4], in [5], in assay [6], in [7] and in assay [13] was “inactive” in each case. For the same compound, the Potency is 54.5 µM (active) in assay [2]; 68.4 µM (active) in assay [3]; 3.05 µM (active) and 15.4 µM (active) in [11]; 61.1 µM (active) in [8]; 21.8 µM (active) in assay [10]; 100 µM (active) and 89.8 µM (active) in [12].
Regarding `CC(C)(C)c1cc([N+](=O)[O-])cc(C(C)(C)C)c1O`, the Potency entry in assay [1], in assay [4], in [13], in assay [9], in assay [10] and in assay [12] was “inactive” throughout. Besides, the Potency is 15.4 µM (active) in assay [2]; 13.7 µM (active) in assay [3]; 19.3 µM (active) in assay [5]; 21.7 µM (active) in [6]; 27.3 µM (active) in assay [7]; 5.45 µM (active) in assay [11]. In addition, in [8], the Potency is 13.7 µM (active).
Regarding `[Cl][Sb]([Cl])[Cl]`, the Potency entry in assay [1], in [2], in assay [4], in assay [5], in assay [6] and in assay [7] was “inactive” each time. Further, the Potency result in assay [11] and in assay [9] was “inactive” in each case. For the same compound, in assay [3], the Potency is 21.7 µM (active).
Consider `Cn1[nH]nnc1=S`, for which the Potency entry in assay [1], in [2], in assay [3], in [5], in assay [7] and in assay [11] was “inactive” throughout. The Potency entry in assay [8], in assay [9] and in assay [10] was “inactive” each time. The Potency in assay [4] was 22.4 µM (active).
For `Oc1ccc2ccc3cccc4ccc1c2c34`, the Potency entry in assay [1], in [2], in assay [3], in [5], in assay [6] and in assay [8] was “inactive” each time. The Potency result in [9] and in assay [10] was “inactive” each time. Also, the Potency in assay [4] was 79.6 µM (active); in assay [11], 61.1 µM (active).
With `ClCCN1CCOCC1`, the Potency entry in assay [1], in assay [2], in assay [3], in [4], in assay [5] and in assay [6] was “inactive” in each case. Moreover, the Potency result in assay [8], in assay [13], in assay [9], in [10] and in [12] was “inactive” in each case.
Regarding `C[As+](C)(C)CC(=O)[O-]`, the Potency result in [1], in assay [2], in assay [3], in assay [4], in [5] and in [6] was “inactive” throughout. The Potency entry in assay [7], in [11], in assay [8], in [13], in assay [9] and in assay [10] was “inactive” each time. Also, the Potency entry in assay [12] was “inactive”.
With `CCOP(=S)(OCC)SCS(=O)(=O)CC`, the Potency result in [1], in assay [2], in assay [3], in [4], in [5] and in assay [11] was “inactive” each time. Besides, the Potency result in assay [8], in [13], in assay [9] and in [10] was “inactive” throughout.
`N#Cc1ccc(O)cc1`: the Potency result in assay [1], in assay [2], in assay [3], in assay [4], in assay [5] and in [7] was “inactive” each time. In addition, the Potency result in assay [11], in assay [8], in [9], in assay [10] and in [12] was “inactive” throughout.
With `ClCc1ccccc1CCl`, the Potency entry in assay [1], in assay [2], in assay [3], in assay [4], in assay [5] and in [7] was “inactive” in each case. The Potency result in assay [11], in [8], in [9] and in assay [12] was “inactive” in each case.
Turning to `CC(Cl)CN(C)C` (centres undefined), the Potency result in [1], in assay [2], in [3], in assay [4], in assay [5] and in assay [6] was “inactive” in each case. For the same compound, the Potency entry in assay [7], in assay [11], in assay [8] and in assay [12] was “inactive” each time.
For `CCCCCCCCCC[N+](C)(C)CCCCCCCCCC`, the Potency was 61.1 µM (active) in [1]; 12.2 µM (active) in assay [2]; 43.3 µM (active) in [3]; 43.3 µM (active) in [5]; 24.3 µM (active) in assay [6]; 27.3 µM (active) in assay [7]. The figures for the Potency in assay [8] and in assay [10] were 27.3 µM (active) and 27.5 µM (active), respectively. Besides, the Potency entry in assay [4], in assay [11] and in assay [9] was “inactive” throughout.
With `Cl/C=C\CCl`, the Potency result in assay [1], in assay [2], in [3], in assay [4], in assay [5] and in assay [6] was “inactive” in each case. The Potency result in [7], in [11], in assay [8], in assay [13], in assay [9] and in [10] was “inactive” in each case. Also, the Potency result in assay [12] was “inactive”.
For the compound `CCC(C)(C)C(=O)OC1=C(c2ccc(Cl)cc2Cl)C(=O)OC12CCCCC2`, the Potency result in assay [1], in assay [2], in [3], in [5], in assay [7] and in assay [11] was “inactive” throughout. Further, the Potency result in assay [8], in assay [9] and in [12] was “inactive” throughout. Besides, the results for the Potency in assay [4] and in assay [10] were 31.7 µM (active) and 49 µM (active), respectively.
